Laboratory results: PubChem BioAssay AID1159580 (chemical genetic matrix, 2015)
Hit rate of the full screen: of about 5,500 compounds, about 2,000 (36%) were called active. Inconclusive results (about 18%) are left out. Rule as the data show it: active = normalized growth mostly below about 0.91 (no sharp cut-off); inconclusive = no clear call, values can overlap the other calls; inactive = mostly above about 0.92. The list shows a part of the results.

Assay: chemical genetic growth profiling, strain panel (AID 1159580);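 also: tested at 20 µM; growth read once vehicle control cultures reached saturation at 30 °C; 1 = growth at the plate median or of vehicle wells; lower values mean less growth of the strain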
Conditions: S. cerevisiae deletion strains, growth OD

Measured: normalized growth

O=C1c2ccccc2C(=O)c2c(O)c(O)cc(O)c21
active: locus YAL021C, strain ccr4, hits give low values 0.105 | locus YAL026C, strain drs2, hits give low values 0.209 | locus YAL030W, strain snc1, hits give low values 0.471 | locus YBL061C, strain skt5, hits give low values 0.403 | locus YBR009C, strain hhf1, hits give low values 0.415 | locus YBR023C, strain chs3, hits give low values 0.35 | locus YBR171W, strain sec66, hits give low values 0.541 | locus YBR231C, strain swc5, hits give low values 0.228 | locus YBR279W, strain paf1, hits give low values 0.478 | locus YCL011C, strain gbp2, hits give low values 0.436 | locus YCL016C, strain dcc1, hits give low values 0.492 | locus YCL061C, strain MRC1, hits give low values 0.503 | locus YCL069W, strain vba3, hits give low values 0.426 | locus YCR088W, strain abp1, hits give low values 0.548 | locus YDL005C, strain med2, hits give low values 0.114 | locus YDL040C, strain nat1, hits give low values 0.639 | locus YDR001C, strain nth1, hits give low values 0.583 | locus YDR069C, strain doa4, hits give low values 0.22 | locus YDR137W, strain rgp1, hits give low values 0.136 | locus YDR159W, strain sac3, hits give low values 0.475 | locus YDR195W, strain ref2 0.766 | locus YDR297W, strain sur2, hits give low values 0.47 | locus YDR334W, strain swr1, hits give low values 0.206 | locus YDR335W, strain msn5, hits give low values 0.386 | locus YDR392W, strain spt3, hits give low values 0.164 | locus YEL003W, strain gim4, hits give low values 0.392 | locus YEL037C, strain rad23, hits give low values 0.421 | locus YEL061C, strain CIN8 (second series), hits give low values 0.494 | locus YER015W, strain faa2, hits give low values 0.323 | locus YER016W, strain bim1, hits give low values 0.505 | locus YER111C, strain swi4, hits give low values 0.223 | locus YER155C, strain BEM2 (second series), hits give low values 0.248 | locus YFR010W, strain ubp6, hits give low values 0.412 | locus YGL167C, strain pmr1, hits give low values 0.212 | locus YGL173C, strain kem1, hits give low values 0.193 | locus YGL227W, strain vid30, hits give low values 0.627 | locus YGL240W, strain doc1, hits give low values 0.383 | locus YGL253W, strain hxk2, hits give low values 0.262 | locus YHR013C, strain ard1, hits give low values 0.293 | locus YHR027C, strain rpn1, hits give low values 0.268 | locus YHR030C, strain SLT2, hits give low values 0.183 | locus YHR079C, strain IRE1, hits give low values 0.202 | locus YHR142W, strain chs7, hits give low values 0.242 | locus YJL092W, strain hpr5, hits give low values 0.529 | locus YJL095W, strain BCK1 (second series), hits give low values 0.121 | locus YJL095W, strain BCK1, hits give low values 0.192 | locus YJL115W, strain asf1, hits give low values 0.431 | locus YJL129C, strain trk1, hits give low values 0.396 | locus YJL154C, strain vps35, hits give low values 0.489 | locus YJL164C, strain tpk1, hits give low values 0.339 | locus YJL166W, strain qcr8, hits give low values 0.327 | locus YJL187C, strain SWE1, hits give low values 0.434 | locus YJR066W, strain TOR1, hits give low values 0.174 | locus YKL160W, strain elf1, hits give low values 0.507 | locus YKR026C, strain gcn3, hits give low values 0.665 | locus YKR091W, strain srl3, hits give low values 0.648 | locus YLL001W, strain dnm1, hits give low values 0.39 | locus YLL026W, hits give low values 0.444 | locus YLL041C, strain sdh2, hits give low values 0.584 | locus YLR027C, strain aat2, hits give low values 0.435 | locus YLR113W, strain HOG1, hits give low values 0.199 | locus YLR221C, strain rsa3, hits give low values 0.414 | locus YLR258W, strain gsy2, hits give low values 0.455 | locus YLR262C, strain YPT6 (second series), hits give low values 0.141 | locus YLR320W, strain mms22, hits give low values 0.266 | locus YLR342W, strain FKS1, hits give low values 0.443 | locus YLR357W, strain rsc2, hits give low values 0.534 | locus YLR370C, strain arc18, hits give low values 0.293 | locus YLR384C, strain iki3, hits give low values 0.401 | locus YML120C, strain ndi1, hits give low values 0.334 | locus YMR058W, strain fet3, hits give low values 0.33 | locus YMR125W, strain sto1, hits give low values 0.699 | locus YMR129W, hits give low values 0.557 | locus YMR205C, strain PFK2, hits give low values 0.356 | locus YMR231W, strain pep5, hits give low values 0.296 | locus YNL071W, strain lat1, hits give low values 0.306 | locus YNL183C, strain NPR1, hits give low values 0.159 | locus YNL209W, strain ssb2, hits give low values 0.252 | locus YNL248C, strain rpa49, hits give low values 0.336 | locus YNL322C, strain KRE1 (second series), hits give low values 0.424 | locus YNR049C, strain mso1, hits give low values 0.489 | locus YOR001W, strain rrp6, hits give low values 0.446 | locus YOR070C, strain gyp1, hits give low values 0.439 | locus YOR080W, strain dia2, hits give low values 0.435 | locus YOR083W, strain WHI5, hits give low values 0.399 | locus YOR106W, strain vam3, hits give low values 0.193 | locus YOR231W, strain MKK1, hits give low values 0.197 | locus YOR265W, strain rbl2, hits give low values 0.447 | locus YOR270C, strain vph1, hits give low values 0.165 | locus YOR290C, strain snf2, hits give low values 0.282 | locus YPL051W, strain arl3, hits give low values 0.168 | locus YPL078C, strain atp4, hits give low values 0.344 | locus YPL106C, strain sse1, hits give low values 0.491 | locus YPL240C, strain hsp82, hits give low values 0.497 | locus YPL256C, strain CLN2, hits give low values 0.228
